Results: PubChem BioAssay AID1851 (National Center for Advancing Translational Sciences (NCATS), 2009)
Among all 16,000 compounds or so, about 2,600 (16%) were called active. Inconclusive results (about 20%) are left out. The call rests on the fitted dose curve; in most records, active means well fitted curve in the direction sought with a large enough effect; inconclusive means small, poorly fitted or top-dose-only effect, or effect the other way; inactive means no such curve, though single readings can be large or run the other way. These entries were drawn from the full list.

target: Cytochrome P450 2D6 (Homo sapiens) (UniProt P10635); experiment: Cytochrome panel assay with activity outcomes; settings: recombinant CYP, pro-luciferin dealkylation, luminescence, p450-cyp2d6; series mostly up to 57.1 µM; activity, negative = inhibition: at the top concentration
On the % scale 0 is the no-effect control and ±100 the full control effect.

Cytochrome P450 2D6 (Homo sapiens), sequence (P10635 whole entry, looked up): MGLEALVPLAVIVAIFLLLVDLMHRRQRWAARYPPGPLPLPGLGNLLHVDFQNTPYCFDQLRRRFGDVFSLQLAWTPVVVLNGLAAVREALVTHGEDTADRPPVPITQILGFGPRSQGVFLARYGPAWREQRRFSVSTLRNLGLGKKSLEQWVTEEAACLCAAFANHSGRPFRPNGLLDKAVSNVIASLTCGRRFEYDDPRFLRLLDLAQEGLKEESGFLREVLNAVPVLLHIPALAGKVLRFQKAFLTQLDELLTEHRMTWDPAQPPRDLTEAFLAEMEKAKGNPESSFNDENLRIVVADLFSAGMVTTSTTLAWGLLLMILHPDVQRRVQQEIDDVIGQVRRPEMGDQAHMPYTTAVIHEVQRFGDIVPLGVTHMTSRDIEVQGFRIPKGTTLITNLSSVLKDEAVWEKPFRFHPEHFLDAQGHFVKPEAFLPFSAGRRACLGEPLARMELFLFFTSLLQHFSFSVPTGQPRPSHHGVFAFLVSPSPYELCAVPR

Structure (SMILES)	activity, negative = inhibition	AC50
Cc1cccc(C)c1NC(=O)COc1cccc(/C=N/NC(=O)C(=O)NCc2ccccc2)c1	3.74% (inactive)	–
O=c1[nH]n(-c2cccc3cccnc23)c(=O)c2ccccc12	5.11% (inactive)	–
NC(=O)NCc1ccc(Cl)cc1	-19.7% (inactive)	–
CCC/C=C(\CCC)C(NC(=O)c1ccc(C(F)(F)F)cc1)c1ccc(C(F)(F)F)cc1 (centres undefined)	0.53% (inactive)	–
Cc1ccc(C(=O)NC(=S)Nc2ccc(S(=O)(=O)N3CCN(C)CC3)cc2)cc1	-15.3% (inactive)	–
C[C@H](c1ccccc1)N1C(=O)[C@H]2[C@@H]3[C@H](O)[C@H](O)CC(=O)[C@H]3CC[C@H]2C1=O	4.75% [at 11.4 µM] (inactive)	–
CC(C)CN1CC[C@@]2(CCCN(S(=O)(=O)c3ccccc3)C2)C1	–	0.501 µM (active)
COc1ccc(C2C(C(=O)N3CCOCC3)CCC(=O)N2c2ccc(OC)cc2)cc1 (centres undefined)	8.66% (inactive)	–
Cc1ccc(COc2ccc(Br)cc2/C=N/O)cc1	–	17.8 µM (active)
Cc1cnc(CNc2ncnc3ccc(-c4ccccc4CN(C)C)cc23)cn1	–	2.51 µM (active)
CN(C)CC[C@H](c1ccc(Cl)cc1)c1ccccn1	–	31.6 µM (active)
O=[N+]([O-])c1ccc(N2CCCCC2)c(Cl)c1N1CCCCC1	-2.02% (inactive)	–
COc1cccc(/C=N\NC(=O)c2cc(OCC(F)(F)F)ccc2OCC(F)(F)F)c1	23.1% (inactive)	–
CCOC(=O)c1[nH]c(C)c(C)c1C	-3.5% (inactive)	–
Cc1nn(C)c(C(=O)NNC(=S)Nc2ccc(Cl)cc2)c1[N+](=O)[O-]	-24.6% (inactive)	–
COCCNc1ncnc2ccc(-c3ccc(C(=O)N(C)C)cc3)cc12	0.335% (inactive)	–
N#CCCn1c(=O)c(-c2cccs2)nc2cnc(Oc3cccc(Cl)c3)nc21	3.98% (inactive)	–
Cc1cn2c(-c3ccncc3)nnc2s1	-15.7% (inactive)	–
O=[N+]([O-])c1ccc([C@@H](Nc2ccccc2)c2ccc3cccnc3c2O)cc1	-2.01% [at 11.4 µM] (inactive)	–
CCOC(=O)CSc1cc(C(F)(F)F)nc(-c2ccccn2)n1	6.4% (inactive)	–
Cn1c(=O)c(-c2ccccc2)nc2cnc(N3CCNCC3)nc21	-5.95% (inactive)	–
CCN(CC)S(=O)(=O)c1ccc(C(=O)NC2=C(C(=O)OC)SCC2)cc1	-14.5% (inactive)	–

Structure (SMILES)	activity, negative = inhibition	AC50
Cn1c(=O)c(-c2ccccc2)nc2cnc(OCc3ccccc3)nc21	3.17% (inactive)	–
CCOC(=O)CC(=O)CSc1nc(-c2cccnc2)cc(C)c1C#N	-8.95% (inactive)	–
N#Cc1nc(-c2cccs2)oc1NCc1ccccc1	–	4.47 µM (active)
CC(C)(C)c1ccccc1OCCN1CCCC1	–	5.62 µM (active)
O=C(O)/C=C\c1c2ccc(=O)c(O)c-2oc2c(O)c(O)ccc12	-4.81% [at 11.4 µM] (inactive)	–
CN1CCN(C2=Cc3ccccc3Oc3ccc(Cl)cc32)CC1	–	0.0398 µM (active)
COC(=O)c1ccc(Oc2coc3cc(OCc4cnn(-c5ccccc5)c4)ccc3c2=O)cc1	7.36% (inactive)	–
CN(C)CCNS(=O)(=O)N(C)C	5.07% [at 11.4 µM] (inactive)	–
CN(C)CN1C(=O)S/C(=C2/C(=O)N(CN(C)C)c3ccccc32)C1=O	-3.13% [at 11.4 µM] (inactive)	–
CCNC(=S)NNC(=O)c1cc(C2CC2)nc2ccccc12	-6.71% (inactive)	–
COC(=O)c1nn(C23CC4CC(CC(C4)C2)C3)c2c1C(=O)N(c1ccc(F)cc1)C2=O	1.92% (inactive)	–
COc1ccc(C(C(=O)NC2CCCC2)N(Cc2ccc(F)cc2)C(=O)c2ccn[nH]2)cc1OC (centres undefined)	-3.02% (inactive)	–
O=c1c(-c2cc(F)cc(F)c2)nc2cncnc2n1C1CC1	-7.27% (inactive)	–
CN(C)CC(O)COc1cccc(OCC(O)CN(C)C)c1 (centres undefined)	-5.6% (inactive)	–
CCOCCCN1CC(C(=O)NCCc2ccc(C)cc2)CC1=O (centres undefined)	–	3.55 µM (active)
N#Cc1c(-c2ccccc2)cc(C2CC2)nc1SCC(=O)c1cccs1	30.5% (inactive)	–
Cc1cc([N+](=O)[O-])nn1Cc1ccccc1F	-8.89% (inactive)	–
Cc1cccc(CNc2nc(-c3ccoc3)nc3ccccc23)c1	–	10 µM (active)
CCN1C(=O)[C@H]2[C@H]3[C@H](O)[C@H](O)C/C(=N/OCC(C)C)[C@@H]3CC[C@@H]2C1=O	8.5% [at 11.4 µM] (inactive)	–
C[C@@H]1CCCN(C[C@@H](O)CN2CCCc3ccccc32)C1	–	1.58 µM (active)
O=C(Nc1ccccc1)N1CC2(CCN(C(=O)c3cc(C(F)(F)F)cc(C(F)(F)F)c3)CC2)C1	-2.55% (inactive)	–
NC(N)=NC(N)=Nc1c(F)c(F)c(F)c(F)c1F	13.6% [at 11.4 µM] (inactive)	–

Structure (SMILES)	activity, negative = inhibition	AC50
CCc1ccccc1NC(=O)c1ccc(-n2c(C)ccc2C)cc1	-24.8% (inactive)	–
CO[C@H]1COC(=O)C/C=C\[C@@H](C)COC(=O)[C@@H](C)NC(=O)C/C=C\[C@@H]1C	1.11% [at 11.4 µM] (inactive)	–
Cc1nc2c(C)cccn2c1/C(O)=C1\C(=O)C(=O)N(CCN2CCOCC2)C1c1cccs1 (centres undefined)	17.2% (inactive)	–
O=c1c2ccccc2c(-c2ccccc2)nn1Cc1ccc(Cl)cc1	–	11.2 µM (active)
CCOC(=O)c1cnn(-c2cc(Oc3ccccc3)ncn2)c1N	-6.66% (inactive)	–
O=C(N[C@@H](c1ccccc1)[C@@H]1C[C@H]1C(=O)NCc1ccccn1)OCc1ccccc1	1.41% (inactive)	–
O=C(CCCc1ccccc1)N1CCN(c2ccc([N+](=O)[O-])cc2)CC1	-12.6% (inactive)	–
COc1ccc(S(=O)(=O)Nc2ccc(S(=O)(=O)N3CCCCC3)cc2)cc1C	-0.01% (inactive)	–
COc1ccc(C2CC(=O)CC(=O)C2n2cncn2)cc1 (centres undefined)	-1.52% (inactive)	–
Oc1ccccc1C1Nc2cccc3cccc(c23)N1	–	10 µM (active)
COc1ccccc1Nc1nc(-c2sc(NC(=O)c3ccccc3)nc2C)cs1	-0.255% (inactive)	–
CN1CCN(c2cc(-c3ccccc3C(F)(F)F)ncn2)CC1	-0.967% (inactive)	–
O=c1c(CCc2ccccc2)nc2cncnc2n1Cc1ccccc1Cl	-18.3% (inactive)	–
CNc1nc(C)cc(C)c1S(=O)(=O)c1ccc(C)cc1	11.4% (inactive)	–
COc1ccc(/C(O)=C2/C(=O)C(=O)N(CCN3CCOCC3)C2c2ccc(C)cc2)cc1 (centres undefined)	29.8% (inactive)	–
O=C(CSc1nnc(CNc2ccc(F)cc2)o1)OC1CCCCC1	-30.4% (inactive)	–
COc1ccc(CNC(=O)C2CSC(=O)C2)cc1 (centres undefined)	6.49% (inactive)	–
CC(C)(C)c1cccc(Oc2nn[nH]n2)c1	7.78% (inactive)	–
O=C(C1CCN(S(=O)(=O)N2CCOCC2)CC1)N1CCN(Cc2ccccc2)CC1	-1.18% (inactive)	–
Cc1ccc(S(=O)(=O)CC#CCOC(=O)c2ccc([N+](=O)[O-])cc2)cc1	–	12.6 µM (active)
